Cav3 T inh = inhibitors of human Cav3.2 T-type calcium channel | B-score at 10 µM | Cav3.2-expressing cells, Fluo-4 calcium fluorescence FDSS; active compounds read low | 100,000 compounds, 4% hits | O95180;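 active = single-dose well whose peak fluorescence ratio is a statistical outlier from its plate by either plate-standardised score or position-corrected B-score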
CYP2C9 inhib = human CYP2C9 inhibition; P11712; CYP2C9 Supersomes, luciferin-H conversion, luminescence; inhibition, % at 5 µM; 96,000 compounds, 20% hits; AID 777;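 active = blocking of liver enzyme CYP2C9 beyond about 50% at 5 µM, limit read from the data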
CYP2C9 act = increases human cytochrome P450 2C9 activity | P11712 | recombinant CYP2C9, luciferin-H conversion, luminescence; active compounds read high; factor 1 = untreated enzyme, 0 = blocked | activation factor at 5 µM | 96,000 compounds, 1.4% hits | AID 1024;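 active = activation factor of 2 or more for CYP2C9 at a 5 µM dose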
CYP2C19 activ = cytochrome P450 2C19 (human) activation; activation factor at 5 µM; P33261; 96,000 tested, under 10 active; recombinant CYP2C19, luciferin-H EGE luminescence; active compounds read high; 0 = fully inhibited enzyme, 1 = untreated enzyme;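 active = activation factor of at least 2 at 5 µM in the primary screen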
Target sequence (P33261 whole entry, looked up): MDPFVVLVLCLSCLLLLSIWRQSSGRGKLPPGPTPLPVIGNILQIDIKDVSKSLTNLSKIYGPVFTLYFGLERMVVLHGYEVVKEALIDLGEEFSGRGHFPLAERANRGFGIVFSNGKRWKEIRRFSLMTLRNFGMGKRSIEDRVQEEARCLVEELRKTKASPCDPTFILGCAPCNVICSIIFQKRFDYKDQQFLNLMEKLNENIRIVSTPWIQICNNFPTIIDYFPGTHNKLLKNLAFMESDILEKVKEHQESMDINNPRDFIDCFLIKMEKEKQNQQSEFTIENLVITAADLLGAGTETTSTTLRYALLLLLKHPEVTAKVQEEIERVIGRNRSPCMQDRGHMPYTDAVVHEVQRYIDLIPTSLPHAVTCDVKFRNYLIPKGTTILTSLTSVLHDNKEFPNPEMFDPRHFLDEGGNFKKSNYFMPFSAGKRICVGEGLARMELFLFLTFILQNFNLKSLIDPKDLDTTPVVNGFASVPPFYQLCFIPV
CYP2C19 inh = human CYP2C19 inhibition. P33261. CYP2C19 Supersomes, luciferin-H EGE luminescence, 30 min. inhibition, % at 5 µM. 96,000 compounds, 21% hits;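 active = CYP2C19 inhibition above a set limit at 5 µM in the primary screen, cut at about 50% in these data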
Large screens that a line does not name were inactive. Most compounds without a hit are left out; they make up all but 27% or so of the library.

CCOC(=O)N1CCN(C(=O)CN2C(=O)COc3ccc(C(C)(C)C)cc32)CC1	none
Cc1[nH]nc2c1C(c1cccc(O)c1)C1=C(CC(C)(C)CC1=O)N2 (stereo not drawn)	none
Cc1cc(C)n(-c2c(F)c(F)c(CN3CCOCC3)c(F)c2F)n1	none
Nc1c(-c2ccccc2)cnn1-c1ccc(C(=O)O)cc1	none
O=C(COc1ccccc1)Nc1sc2c(c1C(=O)NCc1cccnc1)CCCC2	CYP2C9 inhib 96
CC(C)(C)c1ccc(OCCCC(=O)NC2=NCCS2)cc1	CYP2C19 inh 64.8
C=C1C(C(=O)N2CCOCC2)C1C(=O)N1CCOCC1 (stereo not drawn)	none
Cc1cc2cc(CNC(=O)c3ccc(S(=O)(=O)N4CCCCC4)cc3)ccc2n1C	none
Cc1cc(C)n(-c2nnc(C)n2/N=C/c2ccccc2F)n1	none
O=C(Nc1cccc(C(F)(F)F)c1)c1ccc(Cn2cc(Br)cn2)o1	Cav3 T inh -7.2, CYP2C9 inhib 69, CYP2C19 inh 85
CC(C)(C)NC1=CC(=O)OC12CCCCC2	none
CCc1nc2sc3ccccc3c(=O)c2c(=O)n1CCOC	none
Cc1cc(C(=O)CSc2nnc(-c3ccco3)o2)c(C)n1Cc1ccco1	none
C=C(C)COc1ccc(-c2nc(N)ncc2Oc2ccccc2OCC)c(O)c1	CYP2C9 inhib 91.7, CYP2C19 inh 79.8
CCC(CO)Nc1ncnc2c1cnn2-c1ccc(OC)cc1 (stereo not drawn)	none
CCCCn1c(N)c(-c2nc3ccccc3s2)c2c([N+](=O)[O-])nn(C)c(=O)c21	none
O=C(NC(Cc1ccccc1)c1nc2ccccc2[nH]1)C1CC(=O)N(c2ccc3c(c2)OCCO3)C1 (stereo not drawn)	CYP2C19 inh 81
O=C(CNC(=O)Cn1ccc2ccccc2c1=O)NCCCN1CCCCCC1	none
COCCn1c(C)cc(C(=O)CSc2nc(C)nc3sc4c(c23)CCC4)c1C	none (no result: CYP2C9 inhib, CYP2C9 act, CYP2C19 activ, CYP2C19 inh)
COC(=O)C1C(=O)C2=C(CC1C)NC(C)=C(C(=O)OCCOc1ccccc1)C2c1ccc(C)o1 (stereo not drawn)	Cav3 T inh -5.2 (no result: CYP2C9 inhib, CYP2C9 act, CYP2C19 activ, CYP2C19 inh)
COc1cccc(NC(=O)CNC(C)CCC(C)C)c1 (stereo not drawn)	CYP2C19 inh 79.2
COc1ccc(CN(C(=O)CSc2nnc(-c3c[nH]c4ccccc34)o2)c2ccc(F)cc2)cc1OC	none (no result: CYP2C9 inhib, CYP2C9 act, CYP2C19 activ, CYP2C19 inh)
CCOc1ccc(S(=O)(=O)N2CCC(C(N)=O)CC2)c2ccccc12	CYP2C9 inhib 59
O=C(Nc1nncs1)C1c2ccccc2Oc2ccccc21	CYP2C19 inh 53.5
Cn1nnc2cc(C(=O)NCc3ccc4c(c3)OCO4)ccc21	CYP2C19 inh 52.1
O=C(Nc1ccccc1C(=O)NC(Cc1ccccc1)C(=O)NC1CCCCCC1)c1ccccc1 (stereo not drawn)	Cav3 T inh -5.3, CYP2C9 inhib 71
CC1(C(=O)NC2CCCC2)CCC(=O)N1Cc1ccccc1Cl (stereo not drawn)	CYP2C9 act 2.3
CCCn1c(=O)c2ccccc2n2c(SCC(=O)c3ccccc3)nnc12	CYP2C9 inhib 55.0
COC(=O)C1=C(C)OC(N)=C(C#N)C1c1cc(C)sc1C (stereo not drawn)	CYP2C19 inh 88
CCOC(=O)c1c(C=O)c(C)n(Cc2ccc(Cl)cc2)c1C	CYP2C9 inhib 84.3
CC(C)(C)c1[nH]nc2c1C(Cc1ccccc1)C(C#N)=C(N)O2 (stereo not drawn)	CYP2C9 inhib 59, CYP2C19 inh 73
CC(C)c1ccc(NC(=O)c2ccc(Br)o2)cc1	none (no result: CYP2C9 inhib, CYP2C9 act, CYP2C19 activ, CYP2C19 inh)
CN(Cc1ccccc1)C(=O)CCSc1nc(-c2ccc3c(c2)OCO3)cc(C(F)(F)F)n1	Cav3 T inh -6.8 (no result: CYP2C9 inhib, CYP2C9 act, CYP2C19 activ, CYP2C19 inh)
Cc1cc(N2CCN(c3ccccc3F)CC2)nc2cc(O)ccc12	CYP2C9 act 2, CYP2C19 inh 57
CCOC(=O)c1nnn(-c2nonc2N)c1-c1cccc2ccccc12	CYP2C9 inhib 83.7, CYP2C19 inh 98.1
O=C(CCn1c(=S)[nH]c2cc3c(cc2c1=O)OCO3)N1CCc2ccccc2C1	CYP2C9 inhib 79, CYP2C19 inh 91 (no result: Cav3 T inh)
Cc1cc(=O)[nH]c(SCC(=O)Nc2ccccc2C#N)c1C#N	CYP2C9 inhib 71, CYP2C19 inh 64
Cn1cccc1C(=O)C(=O)Nc1cccc(Cl)c1Cl	CYP2C9 act 2
COc1ccc(-n2cnc3cc(NS(=O)(=O)c4ccc(C)cc4)ccc32)cc1	CYP2C9 inhib 98.3, CYP2C19 inh 91.2
Cc1c(C(=O)N2CCN(S(C)(=O)=O)CC2)oc2ccccc12	CYP2C19 inh 91
CC1CCCCN1S(=O)(=O)c1ccc(NC(=O)CSc2nnnn2C)cc1 (stereo not drawn)	none (no result: Cav3 T inh)
CCC(Sc1ncccc1C(=O)OC(C)C)C(=O)NCc1ccco1 (stereo not drawn)	CYP2C19 inh 55
CC(=O)C1=C(N2CCCCC2)CCC1=O	none
C=CCn1c(SCCOc2ccc(OC)cc2)nnc1C(CO)NC(=O)c1ccc(OC)cc1 (stereo not drawn)	CYP2C9 inhib 88
COc1cccc(C(=O)CSc2nnnn2C2CCCCC2)c1	CYP2C9 inhib 68
CN(C)CC(C)(C)CNS(=O)(=O)c1cccc(Cl)c1Cl	CYP2C19 inh 77
COc1ccc(-n2c(C)c3c(OC)cccc(=O)c3c2C)cc1	CYP2C9 inhib 58.2, CYP2C19 inh 81.3 (no result: Cav3 T inh)
CCCc1cc(O)c2c(C)cc(=O)oc2c1	none (no result: CYP2C9 inhib, CYP2C9 act, CYP2C19 activ, CYP2C19 inh)
Cc1ccc2[nH]c3c(c2c1)CN(C(=O)CN1CCN(c2ccccn2)CC1)CC3	none
CCCC(C(=O)NC1CCCC1)N(C(=O)Cn1nnc(-c2ccc(C)o2)n1)c1ccccc1OC (stereo not drawn)	CYP2C9 inhib 81, CYP2C19 inh 88
FC(F)(F)c1ccc(N2CCN(c3ncnc4c3nnn4Cc3ccccc3)CC2)nc1	none
COC(=O)c1sc2cnccc2c1N	none
Cn1nnnc1Sc1ncnc2scc(-c3ccccc3)c12	CYP2C9 inhib 66
O=S1CCCSC1c1cccnc1 (stereo not drawn)	none
CCSc1ncc(C#N)c(N)n1	none
O=C(O)CCc1nnc2n(Cc3ccc(F)cc3)c(=O)c3ccccc3n12	none
CC(C)[C@@H](CO)NC(=O)c1ccc2c3n(nc2c1)-c1ccc(Cl)cc1CO3	none (no result: CYP2C9 inhib, CYP2C9 act, CYP2C19 activ, CYP2C19 inh)
CC1CCN(c2nc3ccc(C(=O)N4CCN(Cc5ccccc5)CC4)cc3s2)CC1	Cav3 T inh -5.76, CYP2C19 inh 59.6
Cn1ccnc1SCC(=O)Nc1cccc2ccccc12	CYP2C19 inh 97
COc1ccc(Oc2nccc(OC)c2C#N)cc1	none
COc1ccc(-c2noc(CSc3nc(N)c(-c4ccccc4)c(=O)[nH]3)n2)cc1	CYP2C9 inhib 70, CYP2C19 inh 76
CCC(C)NC(=O)c1c(F)c(F)c(F)c(F)c1F (stereo not drawn)	none (no result: CYP2C9 inhib, CYP2C9 act, CYP2C19 activ, CYP2C19 inh)
Cc1nn(C(CC(=O)O)C(=O)O)c(C)c1Br (stereo not drawn)	none (no result: CYP2C9 inhib, CYP2C9 act, CYP2C19 activ, CYP2C19 inh)
O=C(O)c1ccc(-c2noc(-c3ccccc3Cl)n2)cc1	none (no result: CYP2C9 inhib, CYP2C9 act, CYP2C19 activ, CYP2C19 inh)
O=C(CCNc1cccc(Cl)c1)c1ccco1	CYP2C19 inh 85
Cc1c(C)n(C(=O)CN2CCN(c3ccccc3)CC2)c2ccccc12	CYP2C19 inh 56.2
COc1cccc(C(=O)CSc2nc3ccccc3n2CC(=O)N2CCOCC2)c1	CYP2C9 inhib 68
Cc1ccc(-n2nnnc2SC(C)C(=O)Nc2ccc(Cl)cn2)cc1 (stereo not drawn)	Cav3 T inh -4.1
C[C@H](NC(=O)c1nc[nH]c1C(=O)N1CCN(c2ccccc2)CC1)C(=O)OC(C)(C)C	none (no result: CYP2C9 inhib, CYP2C9 act, CYP2C19 activ, CYP2C19 inh)
